In PubChem BioAssay (NCI) one finds growth data, which are given here for nine molecules.

SMILES strings stand for the structures. This is part of a sample that, as a whole, favours compounds with a hit. Of some 83,000 tested, about 20% had one in any assay.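 A percent growth of 40 corresponds to 60% growth inhibition; 0 means no net growth; -100 means all cells died. Active threshold: below 10.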 A number with no mark means an inactive call. Calls of active or inactive are those of the source.

Holding throughout (assay): NCI-60 one-dose screen, 48 h (100 = growth as untreated, 0 = no growth, -100 = all killed)
Test [1] has as its system SK-MEL-2 melanoma. To be noted: 10 µM unless noted.
Test [2] deals with EKVX NSCLC. Conditions: 10 µM unless noted.
Test [3] relates to SN12C renal. To be noted: 10 µM unless noted.
For test [4], the system named is TK-10 renal. Conditions: 10 µM unless noted.
The test system of test [5] is ACHN renal. To be noted: 10 µM unless noted.
Test [6] relates to A498 renal. Conditions: 10 µM unless noted.
The subject of test [7] is CCRF-CEM leukemia. To be noted: 10 µM unless noted.
The subject of test [8] is MOLT-4 leukemia. Conditions: 10 µM unless noted.
Test [9] concerns SR leukemia. Conditions: 10 µM unless noted.
Test [10] has as its system RPMI-8226 leukemia. Conditions: 10 µM unless noted.
In test [11] the test system is OVCAR-8 ovarian. Conditions: 10 µM unless noted.
Test [12] deals with OVCAR-5 ovarian. Conditions: 10 µM unless noted.
Test [13] has as its system OVCAR-4 ovarian. To be noted: 10 µM unless noted.
For test [14], the system named is SK-OV-3 ovarian. To be noted: 10 µM unless noted.
Test [15] relates to IGROV1 ovarian. To be noted: 10 µM unless noted.
The test system of test [16] is OVCAR-3 ovarian. To be noted: 10 µM unless noted.
For test [17], the system named is HS 578T breast. To be noted: 10 µM unless noted.
In test [18] the test system is NCI/ADR-RES ovarian. To be noted: 10 µM unless noted.
The subject of test [19] is CAKI-1 renal. Conditions: 10 µM.

On to `CN(C)c1ncc(C#Cc2c(F)cccc2F)c2ccccc12`, for which the growth is 81.5% in test [1]; 74.8% in test [2]; 78.8% in test [3]; 112% in [4]; 96.3% in test [5]; 100% in [6]. Also, the growth in test [7] was 96.3%; in [8], 80.8%; in test [9], 83.8%; in test [10], 68.1%; in test [11] it was 93.7%; in test [12] it was 99.8%. In addition, the growth in test [13] was 85.3%; in test [14], 89.3%; in test [15], 48.2%; in test [16], 88.4%; in [17], 108%; in [18], 92.9%.

As for `Cc1cc2nc(-c3c(N)ncc(C#N)c3-c3ccc(Cl)cc3)[nH]c2cc1C`, the growth in [1] is 59.9%; in [2], 63.7%; in test [3] it was 76.5%; in test [4], 41.5%; in test [5] it was 67.7%; in test [6], 44.1%. Moreover, the growth in [7] was 54.5%; in test [8] it was 73.3%; in test [9], 49.4%; in test [10], 56%; in test [11], 38.4%; in [12] it was 83.2%. Also, the growth is 56.1% in [13]; 75.9% in test [14]; 46% in test [15]; 21.8% in test [16]; 53.9% in [18].

Regarding `O=C(Nc1cccc(-n2ccc3c(NC(=O)c4ccccc4)nccc32)c1)Nc1cc(C(F)(F)F)cc(C(F)(F)F)c1`, the growth was -11.9% (active) in test [1]; 19% in test [2]; 12.7% in test [3]; 8.65% (active) in [5]; 15.3% in test [19]; 16.4% in [6]. Also, the growth in test [7] was -4.29% (active); in [8], 7.11% (active); in test [9], -14.9% (active); in test [10] it was -30.6% (active); in [11], -32.1% (active); in test [12], 28%. Also, the growth is 43.9% in test [13]; 13.5% in [14]; 6.92% (active) in test [15]; -26.9% (active) in test [16]; -30.5% (active) in [18].

In the case of `O=[N+]([O-])c1ccc(NS(=O)(=O)c2cc(Cl)ccc2Cl)c2ccccc12`, the growth in test [1] was 18.7%; in [2], 50.9%; in test [3], 45.8%; in test [4], 75.8%; in [5] it was 78.9%; in test [6] it was 23.9%. Moreover, the growth in [7] is 29.1%; in [8] it was 46.8%; in test [9] it was 60.1%; in test [10], 14.1%; in [11], 79.5%; in test [12], 89.1%. Also, the growth in test [13] is 54%; in [14] it was 59.6%; in test [15] it was 82.3%; in test [16], 33.7%; in [17], 54.3%; in test [18], 59.3%.

For the molecule `O=C(/C=C/c1ccco1)c1cccc(Nc2nc(Nc3ccccc3)nc(Nc3ccccc3)n2)c1`, the growth in test [1] was 83.9%; in test [2], 77.8%; in [3], 98.6%; in test [5], 95.5%; in [19] it was 92.8%; in test [6] it was -34.7% (active). The growth in [7] is 56.4%; in [8], 61.7%; in test [11] it was 49.5%; in test [12], 83.6%; in test [13], 62.1%; in test [14], 90.5%. The growth in test [16] is 61.8%; in test [17] it was 92%; in test [18] it was 75.5%.

As for `O=C(c1cc(-c2ccc(Cl)cc2)nc2ccccc12)N1N=C(c2ccccc2)CC1c1cc(-c2ccccc2)nn1-c1ccccc1` (configuration not stated), the growth in test [1] is 86.4%; in test [2], 81.1%; in test [3] it was 85.5%; in [5], 73%; in test [6] it was 92.5%; in [7], 65.1%. Moreover, the growth is 68.7% in test [8]; 73.4% in test [9]; 86.8% in test [10]; 87.1% in [11]; 89.4% in [12]; 64.3% in [13]. Also, the growth was 93.8% in test [14]; 60.8% in test [15]; 68.8% in test [16]; 89.3% in test [17]; 81.5% in test [18].

As for `Cc1[nH]n(C(=O)c2ccncc2)c(=O)c1N=Nc1ccc(S(=O)(=O)Nc2ccncn2)cc1`, the growth in test [1] was 116%; in test [2], 94.4%; in test [3], 97%; in test [4], 101%; in test [5] it was 104%; in test [6], 111%. Besides, the growth in test [7] is -33.9% (active); in test [8], 102%; in [9], 78.1%; in test [11] it was 104%; in test [12], 114%; in [13] it was 103%. In addition, the growth in [14] is 111%; in [15], 101%; in test [16], 106%; in [17], 96.7%; in [18], 114%.

Consider `COc1ccc2c(c1)OC(N(C(C)=O)C(C)=O)=C(C#N)C2c1ccc(F)cc1` (configuration not stated), for which the growth is 25.1% in test [1]; 47.9% in [2]; 51.5% in test [3]; 71.2% in test [4]; 12.8% in test [6]; 10.9% in [7]. Further, the growth in [8] is 28.7%; in test [9] it was 12.4%; in test [10], 3.13% (active); in [11] it was 38.5%; in test [12], 65.2%; in [13], 81.9%. In addition, the growth in test [14] is 23.9%; in test [15], 56.1%; in test [16] it was 11.9%; in test [17], 23.6%; in test [18], 30.6%.

Turning to `C=CCOc1ccc(/C(Cl)=N/N=C(\Cl)c2cc(OC)c(OC)c(OC)c2)cc1`, the growth in test [1] was 71.8%; in test [2] it was 88.7%; in test [3], 84.1%; in [4], 96.4%; in test [6] it was 76.8%; in test [7], 34%. The growth in test [8] was 30.8%; in test [9] it was 17%; in test [10], 70.3%; in test [11] it was 62.6%; in test [12] it was 97.5%; in test [13] it was 84.3%. The growth is 64.7% in [14], 64% in [15], 75.5% in [17] and 77.6% in [18].
